# Measurements taken from PubChem BioAssay (NCI).
# The panel holds about 83,000 compounds, 20% with a hit somewhere; the sample as a whole holds those more often.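 A percent growth of 40 corresponds to 60% growth inhibition; 0 means no net growth; -100 means all cells died. Active threshold: below 10.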 Values without a mark were called inactive. Activity calls are given as the source filed them.
# Experiments:
# Assay in all cases: NCI-60 one-dose screen, 48 h (100 = growth as untreated, 0 = no growth, -100 = all killed)
# Details in all cases: 10 µM unless noted
# [1] = system: EKVX NSCLC
# [2] = system: SN12C renal
# [3] = system: UO-31 renal
# [4] = system: TK-10 renal
# [5] = system: ACHN renal
# [6] = system: A498 renal
# [7] = system: CCRF-CEM leukemia
# [8] = system: MOLT-4 leukemia
# [9] = system: CAKI-1 renal
Compound,growth [1],growth [2],growth [3],growth [4],growth [5],growth [6],growth [7],growth [8],growth [9]
C#CCOc1cc(/C=N/Nc2nc(-c3ccc(OC)cc3)cs2)ccc1O,67.8%,86.8%,72.6%,94.2%,90.8%,82.4%,82.2%,87.3%,
O=C(Nc1cccc(Cn2c(=O)[nH]c3ccc(Oc4ncccn4)cc3c2=O)c1)c1cccc(Cl)c1,46.3%,80.1%,39.6%,53.3%,60%,45.3%,47.1%,15.4%,52.4%
Cn1ncc(CC(=O)O)c1-n1nnc2cc(Cl)ccc2c1=O,86%,92.5%,81.1%,90.7%,,134%,98.1%,100%,87.8%
O=C(Nc1cccc(Cl)c1)Oc1c(Cl)c(Cl)c(Cl)c(Cl)c1Cl,78.9%,97.1%,72.1%,125%,,78.8%,94.4%,96%,88.2%
CCC(C)C(N)C(=O)NC(CC(C)C)C(=O)N1CCCC1C(=O)NC(Cc1c[nH]c2ccccc12)C(=O)NC(CCCCN)C(=O)NC(Cc1c[nH]c2ccccc12)C(=O)N1CCCC1C(=O)NC(Cc1c[nH]c2ccccc12)C(=O)NC(Cc1c[nH]c2ccccc12)C(=O)N1CCCC1C(=O)NC(Cc1c[nH]c2ccccc12)C(=O)NC(CCCNC(=N)N)C(=O)NC(CCCNC(=N)N)C(N)=O (stereo not given),104%,101%,68.1%,,98%,130%,-58.7% (active),,90.4%
O=C1/C(=C/c2cccc(Br)c2)COc2ccc(O)c(O)c21,41.9%,-73.8% (active),-100% (active),12%,-92.8% (active),112%,4.21% (active),2.59% (active),-54.4% (active)
C=C1C(=O)O[C@H]2[C@H]1CC/C(COC(=O)NCc1ccc(Cn3c(=O)sn(CCCC)c3=O)cc1)=C\CC[C@@]1(C)O[C@@H]21,91.1%,49.5%,3.12% (active),14.7%,15.2%,100%,-22.4% (active),1.1% (active),40.6%
O=C(OCc1ccc2c(Br)cc(Br)c(O)c2n1)N1CCN(C(=O)c2cc3ccccc3[nH]2)CC1,29.9%,31.3%,12.8%,47.5%,14.4%,20.3%,21.2%,35.5%,23%
Nc1ncc(-c2ccc3ncnc(N4CCc5ccc(Cl)cc54)c3c2)cn1,2.36% (active),7.41% (active),-21.7% (active),-30.3% (active),3.09% (active),-55.2% (active),4.45% (active),-39% (active),5.95% (active)
Cc1ccc(C(F)(F)F)cc1N1CCN(C(=O)[C@H]2C[C@H]2c2ccc(C(F)(F)F)nc2)CC1,90.7%,92.6%,69%,96.4%,91.8%,95.3%,90.2%,73.2%,69.3%
